Structures are written as SMILES. The campaign covered roughly 52,000 compounds. About 4,300 (8.3%) were called active. Rule as the data show it: active = survival mostly below about 52% (no sharp cut-off); inactive = mostly above about 56%. For the sample, actives were picked, then their nearest neighbours and some compounds at random.

These results are taken from PubChem BioAssay AID463173 (ICCB-Longwood Screening Facility, Harvard Medical School, 2010).

The assay deals with DeltatarO mutant. The assay can be described thus: growth inhibition of S. aureus wild type versus tarO mutant, primary screen, teichoic acid synthesis inhibitors, RN4220, OD600 (AID 463173). As to conditions: OD600, 18 h, hits give low values, screened at 18.75 µg/mL (by protocol).
Regarding `CCC(=O)N1CCc2cc(CNC(=O)C(CC)c3ccccc3)ccc21` (centres undefined), the survival was 92% (inactive).
The value for `Cc1cccc(NC(=O)c2ccccc2)n1` was 93% (inactive).
Turning to `O=C(CSc1nc2c(c(=O)[nH]1)CCC2)Nc1ccccc1C(F)(F)F`, the survival was 72% (inactive).
`Cc1ccccc1CNC(=O)c1cc2cc(S(=O)(=O)N3CCCCC3)ccc2n1C`: the survival was 102% (inactive).
Turning to `CCOc1ccc(CNC(=O)C2CCN(C(=O)N3CC(CC)Oc4ccc(C)cc43)CC2)cc1OC` (centres undefined), the survival is 77% (inactive).
`CC(C)CCNC(=O)c1ccc(Cn2c(SCC(N)=O)nc3ccccc3c2=O)cc1`: the survival was 46% (active).
Take `CCCCN(C)CCNC(=O)Cn1ncc2c([nH]c3ccccc32)c1=O`: the survival was 8% (active).
Take `COC(=O)c1cc2sccc2n1Cc1nc(-c2cccc(Cl)c2)oc1C`: the survival is 83% (inactive).
The figure for `CCNc1nc(NC(C)(C)C)nc(Oc2ccc(=O)n(C)n2)n1` is 68% (inactive); for `Cc1ccc(C)c(N2CCN(c3nc4ccc(C(=O)c5ccccc5)cc4n4cnnc34)CC2)c1` it is 79% (inactive).
Take `O=c1[nH]c2ccc(N=Cc3ccc(F)cc3)cc2[nH]1`: the survival was 73% (inactive).
In the case of `O=C(COc1ccc(Br)cc1)N/N=C1\SCC(=O)N1c1ccc(F)cc1`, the survival was 95% (inactive).
`COc1ccc(C)cc1S(=O)(=O)N1CCN(c2cccc(Cl)c2)CC1`: the survival was 59% (inactive).
Take `N#CC(C#N)=CC1=C(N2CCCC2)CCCC1`: the survival is 89% (inactive).
Turning to `COc1ccc(OC)c2sc(N3CCN(C(=O)C(C)(C)C)CC3)nc12`, the survival is 89% (inactive).
`O=C(NC1CC1)C1CCN(C(=O)c2ccc(Cl)cc2)CC1`: the survival is 86% (inactive).
Take `O=C(CSc1oc(-c2ccco2)nc1S(=O)(=O)c1ccc(Br)cc1)c1ccccc1`: the survival was 47% (active).
With `Cc1ccc(Cc2c(C)nc3nc(SCC(=O)NC(C)c4ccccc4)nn3c2C)cc1` (centres undefined), the survival was 53% (inactive).
The value for `CC(=O)c1ccc(NC(=O)c2cc(S(=O)(=O)N3CCOCC3)ccc2C)cc1` was 49% (active); that for `COCCNc1oc(-c2ccc(COc3ccc(OC)cc3)o2)nc1C#N` was 79% (inactive).
As to `Cc1cc(C)n(-c2nc3ccccc3nc2Nc2cc(Cl)ccc2C)n1`, the survival was 130% (inactive).
The value for `CCOC(=O)Cn1c(=N)n(Cc2ccc(C(C)(C)C)cc2)c2ccccc21` was 103% (inactive).
Consider `COc1ccc(C(=O)Nc2nnc(S(=O)(=O)N3CCCc4ccccc43)s2)cc1`, for which the survival is 49% (inactive).
For `Cc1ccc(NCc2nnc(SCC(=O)N(Cc3ccccc3)C(C)(C)C)o2)c(C)c1`, the survival is 94% (inactive).
The figure for `CC(C)c1ccc(-c2nnn(CC(=O)OC3CCCCC3)n2)cc1` is 87% (inactive); for `Cc1ccccc1C(=O)Nc1nc2c(s1)CC(C(C)(C)C)CC2` (centres undefined) it is 115% (inactive); for `N#Cc1nc(-c2ccc(COc3ccc(Cl)cc3)o2)oc1N1CCC(C(N)=O)CC1` it is 34% (active).
In the case of `CN1CCN(c2ncc3c(n2)CCN(Cc2cc(Br)cs2)C3)CC1`, the survival was 109% (inactive).
Turning to `COc1ccc(Cl)cc1NC(=O)CCn1c(=O)c2cccn2c2ccccc21`, the survival is 42% (active).
On to `CCCOc1ccccc1-c1nc(SCC(=O)c2ccccc2)n[nH]1`, for which the survival is 109% (inactive).
On to `CC(C)c1ccc(CN(Cc2ccco2)c2cnc(S(C)(=O)=O)nc2C(=O)Nc2ccccc2)cc1`, for which the survival was 44% (active).
For `O=C(Cn1ncc2c3ccccc3n(Cc3ccc(F)cc3)c2c1=O)NCCC1=CCCCC1`, the survival is 85% (inactive).
Regarding `Cc1ccc(NCc2nc3ccccc3n2CCOc2ccccc2)cc1`, the survival was 3% (active).
For `Cc1ccc(NC(=O)c2cc(S(=O)(=O)NC3CCCCCC3)ccc2F)cc1F`, the survival is 92% (inactive).
As to `Cc1ccc(-c2nc(S(=O)(=O)c3ccc(C)cc3)c(N3CCCCC3)o2)cc1`, the survival is 0% (active).
The value for `COc1ccc(OC)c(CCNC(=O)CCn2c(=O)c3cccn3c3cccnc32)c1` was 84% (inactive); that for `Cc1ccc(Cn2c(=O)n(-c3ccccc3)c(=O)c3ccc(C(=O)NCc4ccco4)cc32)cc1` was 75% (inactive); that for `COc1cc(NC(=O)c2cc(Cl)ccc2Cl)ccc1NC(=O)c1cc2ccccc2o1` was 55% (inactive).
As for `CCOC(=O)CNC(=O)Nc1cc(C(=O)NCc2cccc(F)c2)ccc1N1CCCC1`, the survival was 74% (inactive).
With `Cc1ccc2c(c1)N(CC(=O)NCCc1ccccc1)C(=O)CO2`, the survival is 45% (inactive).
The figure for `CCOc1ccc(C(=O)C(CC(CN2CCOCC2)C(=O)c2ccc(OCC)cc2)CN2CCOCC2)cc1` (centres undefined) is 104% (inactive); for `COc1ccc(-c2noc(-c3ccc(NCc4ccco4)c([N+](=O)[O-])c3)n2)cc1OC` it is 43% (active); for `Cc1ccccc1NC(=O)c1ccccc1NC(=O)c1ccccc1Cl` it is 72% (inactive).
`Cc1cccc(-c2nc(CCNC(=O)Cc3ccc(F)cc3)cs2)c1`: the survival is 55% (inactive).
On to `COC(=O)CSc1nc2sc3c(c2c(=O)n1-c1ccccc1C)CC(C)(C)OC3`, for which the survival is 73% (inactive).
For `Cc1ccc2oc(=O)n(CCCOc3ccc(Cl)cc3)c2c1`, the survival is -3% (active).
The figure for `Cc1ccc(C)c(Cn2c(=O)n(CC3CCC(C(=O)N4CCOCC4)CC3)c(=O)c3sccc32)c1` (centres undefined) is 80% (inactive).
On to `O=C(NCc1cccc(Br)c1)c1cccn1-c1nnc(N2CCCCC2)s1`, for which the survival was 78% (inactive).
The figure for `O=C(c1ccccc1)N(C(=O)c1ccccc1)c1ccccn1` is 71% (inactive).
For the compound `COc1ccc(NC(=O)CCSc2nc(-c3ccc(OC)cc3)cc(C(F)(F)F)n2)cc1`, the survival was 70% (inactive).
Take `Cc1cccc(C)c1Nc1c(-c2ccccn2)nc2ccc(Cl)cn12`: the survival was 135% (inactive).
With `COc1ccc(-n2ccn(CC(=O)Nc3ccc(C)cc3C)c(=O)c2=O)cc1`, the survival was 79% (inactive).
On to `CC(C)c1ccc(OCc2cc(=O)n3c4c(sc3n2)CCCC4)cc1`, for which the survival was 73% (inactive).
For `Cc1ccc(CN2C(=O)CN(C3CCCCCC3)C(=O)C2c2ccc(F)cc2)cc1` (centres undefined), the survival was 6% (active).
As for `CCCSCCCNC(=O)CN1C(=O)COc2ccc(S(=O)(=O)N3CCC(C)CC3)cc21`, the survival was 90% (inactive).
The value for `CC(=O)N1CCCc2cc(S(=O)(=O)N3CCCC(C(=O)Nc4cc(Cl)ccc4C)C3)ccc21` (centres undefined) was 124% (inactive); that for `CCOC(=O)c1c(-c2ccccc2)csc1NC(=O)c1cc(-c2cccc(Cl)c2)on1` was 59% (inactive).
Turning to `COc1cc2ccccc2cc1C(=O)Nc1ccc2oc(-c3cccc(Cl)c3Cl)nc2c1`, the survival is 56% (inactive).
`CC(C)OCCCN1C(=O)c2[nH]nc(-c3ccccc3O)c2C1c1cccc(OCc2ccccc2)c1` (centres undefined): the survival is 49% (inactive).
On to `CC1CCN(C(=O)c2cnn(-c3cccc(Cl)c3)c2C2CCN(C(=O)OC(C)(C)C)CC2)CC1`, for which the survival is 78% (inactive).
Regarding `COc1ccc(S(=O)(=O)N2CCC(c3ccncc3)CC2)cc1Cl`, the survival is 124% (inactive).
`CCOc1ccccc1NC(=O)c1c(NC(=O)Cc2ccc(OC)cc2)sc2c1CCC2`: the survival is 61% (inactive).
The figure for `CC(C)CC(=O)N1c2nc(C(C)C)nn2C2(CCCCC2)[C@@H]2CCCC[C@@H]21` is 79% (inactive); for `C=Cn1cccc1C(=O)O` it is 83% (inactive).
The value for `O=C(CN1c2ccccc2S(=O)(=O)c2ccccc21)Nc1ccccc1Cl` was 57% (inactive).
Take `O=C(Nc1ccc2nc(SCC(=O)N3CCCC3)sc2c1)c1cccc(Br)c1`: the survival was 57% (inactive).
With `COc1ccc(C)cc1NC(=O)C(NS(=O)(=O)c1cccs1)c1ccccc1` (centres undefined), the survival is 11% (active).
As for `CCc1ccc(NC(=O)N2CC=C(c3c[nH]c4ccccc34)CC2)cc1`, the survival was 39% (active).
As to `O=C1CN(C(=O)Cc2ccc(F)cc2)C(c2ccccc2)c2cc(Br)ccc2N1` (centres undefined), the survival was 58% (inactive).
Consider `COc1cc(OC)c(NC(=O)C(C)n2c(=O)cc(-c3ccccc3)c3c(C)nn(C)c32)cc1Cl` (centres undefined), for which the survival was 83% (inactive).
For `CCN(CC)c1ccc(NC(=O)c2cnn3c(C(F)F)cc(-c4ccccc4)nc23)cc1`, the survival is 59% (active).
For `CC1CCN(S(=O)(=O)c2cc3c4c(c2)CC(=O)N4CCC3)CC1`, the survival is 102% (inactive).
`CCOC(=O)c1ccccc1NC(=O)CSc1ncc2c(n1)-c1ccccc1N(CC)S2(=O)=O`: the survival was 83% (inactive).
For the compound `COc1cccc(CNC(=O)c2cc(=O)[nH]c3ccc(S(=O)(=O)N4CCCC4)cc23)c1`, the survival is 60% (inactive).
For `COc1cc(NC(=O)Cn2nc(Cc3cccnc3)c3ccccc3c2=O)cc(OC)c1OC`, the survival is 71% (inactive).
For `COc1ccc(CNC(=O)c2cc(-c3ccc(Cl)cc3)n[nH]2)cc1`, the survival is 78% (inactive).
Turning to `CCc1ccccc1NC(=O)Nc1ccc2snnc2c1`, the survival was 41% (active).
The value for `CCn1cc(S(=O)(=O)c2cccc(C)c2)c(=O)c2cc(F)c(N3CCN(c4ccccc4)CC3)cc21` was 84% (inactive).
For `COc1ccccc1NC(=O)CSc1nc2ccccc2c(=O)n1CCC(=O)NC1CCCCC1`, the survival was 89% (inactive).
Regarding `CCSc1ncc(Cl)c(C(=O)N2CCN(c3ccc(OC)cc3)CC2)n1`, the survival was 83% (inactive).
In the case of `CCOC(=O)c1cc(-c2ccc(F)cc2)n(CCC(=O)Nc2cc(OC)cc(OC)c2)c1C`, the survival is 71% (inactive).
On to `CCn1c(CC2C(=O)N(C)c3ccc(Br)cc32)nc2ccccc2c1=O` (centres undefined), for which the survival was 70% (inactive).
The figure for `Cc1ccc(NC(=O)N(Cc2c[nH]c3ccccc23)C2CCCCCC2)cc1C` is 56% (inactive); for `Cc1cccc(-c2nc3c4ccccc4nc(NCc4ccccc4Cl)n3n2)c1` it is 138% (inactive); for `Cc1ccc(Cl)cc1-n1c(SCC(=O)NCc2ccccc2)nc2n[nH]c(C)c2c1=N` it is 81% (inactive).
`CCC(=O)Nc1nnc(S(=O)(=O)N(C)Cc2ccc(Cl)cc2)s1`: the survival is 94% (inactive).
Regarding `CCCSc1ncc(Cl)c(C(=O)N(Cc2ccc(Cl)cc2)Cc2ccco2)n1`, the survival was 39% (active).
As to `CCCn1c2ccccc2c2cnn(CC(=O)NCc3cc(OC)ccc3OC)c(=O)c21`, the survival is 122% (inactive).
For `CCOC(=O)c1ccc(NC(=O)c2nn(C)c3c2COc2ccccc2-3)cc1`, the survival was 106% (inactive).
